The source of these data is PubChem BioAssay AID720709 (National Center for Advancing Translational Sciences (NCATS), 2013).

Out of some 360,000 compounds screened, about 520 (0.14%) were called active. Not shown: some 3% with an inconclusive outcome. The sample holds actives, similar compounds and a random draw of the others, so the mix is not that of the screen. A number with no mark means an inactive call. The call rests on the fitted dose curve; in most records, active means well fitted inhibition curve with a large enough effect; inconclusive means small, poorly fitted or top-dose-only effect; inactive means no such curve, though single readings can be large or run the other way.
Potency means the concentration at half of the fitted maximal effect.

For this assay, the target named is Rap guanine nucleotide exchange factor 3 (Homo sapiens) (UniProt O95398). Kind of assay: qHTS for Antagonist of cAMP-regulated guanine nucleotide exchange factor 3 (EPAC1): primary screen. Further: nearly all actives have a fitted effect of over 50% in size.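 On activity change, negative = inhibition: plate controls were vehicle for no effect and positive control for full effect.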 The note with it: EPAC1 GEF assay, Rap1b-BODIPY-GDP exchange fluorescence; series mostly up to 115 µM; activity change, negative = inhibition: at the top concentration. The source says: In multi-cellular eukaryotic organisms, the effects of cAMP are transduced by two ubiquitously-expressed intracellular cAMP receptors, the classic protein kinase A/cAMP-dependent protein kinase (PKA/cAPK) and the more recently discovered exchange protein directly activated by cAMP/cAMP-regulated guanine nucleotide exchange factor (EPAC/cAMP-GEF). Both PKA and EPAC are ubiquitously expressed in all tissues, and an increase in intracellular cAMP levels will lead to the activation of both PKA and EPAC. Therefore, careful dissections of the individual role and relative contribution of EPAC and PKA within the overall cAMP signaling in various model systems are critical for further elucidating the mechanism of cAMP signaling. To date no EPAC-specific antagonists and agonist, as well as isoform-specific agonists have been reported, and developing EPAC-specific pharmacological probes to determine the physiological functions that EPAC play in the overall cAMP-mediated signaling remains a major challenge within the research field. Furthermore, identified regulators of EPAC may lead to new mechanism-based therapeutic strategies specifically targeting the EPAC / cAMP-signaling components as EPAC has been implicated to play important roles in major human pathological conditions such as diabetes, heart disease, and cancer. This qHTS will be used to screen the Molecular Libraries Small Molecule Repository (MLSMR) as a concentration-titration series using the NCGC unique quantitative screening (qHTS) platform to find inhibitors for EPAC1. In addition, this assay will also be used as a counterscreen for the EPAC2 qHTS. This fluorescent based assay is developed and validated for EPAC1 that measures exchange using EPAC effector Rap1 complex with BODIPY-GDP, a GDP analog with a tethered fluorophores. Inhibitors are identified by monitoring the change in fluorescence signal as the exchanged free BODIPY-GDP has a reduced fluorescence compared to Rap1-bound BODIPY-GDP. Decrease in signal (inhibition) is the desired outcome for the EPAC1 antagonist while no activity in this assay is desired for the EPAC2 antagonist counterscreen. de Rooij, J., Zwartkruis, F. J., Verheijen, M. H., Cool, R. H., Nijman, S. M., Wittinghofer, A., and Bos, J.L. (1998) Nature 396, 474-477 [2] Kawasaki, H., Springett, G. M., Mochizuki, N., Toki, S., Nakaya, M., Matsuda, M., Housman, D. E., and Graybiel, A. M. (1998) Science 282, 2275-2279 NIH Chemical Genomics Center [NCGC] NIH Molecular Libraries Probe Centers Network [MLPCN] MLPCN Grant: NS066510 Assay Submitter (PI): Xiaodong Cheng, The University of Texas, Medical Branch
Chain of Rap guanine nucleotide exchange factor 3 (Homo sapiens) (O95398 whole entry, looked up): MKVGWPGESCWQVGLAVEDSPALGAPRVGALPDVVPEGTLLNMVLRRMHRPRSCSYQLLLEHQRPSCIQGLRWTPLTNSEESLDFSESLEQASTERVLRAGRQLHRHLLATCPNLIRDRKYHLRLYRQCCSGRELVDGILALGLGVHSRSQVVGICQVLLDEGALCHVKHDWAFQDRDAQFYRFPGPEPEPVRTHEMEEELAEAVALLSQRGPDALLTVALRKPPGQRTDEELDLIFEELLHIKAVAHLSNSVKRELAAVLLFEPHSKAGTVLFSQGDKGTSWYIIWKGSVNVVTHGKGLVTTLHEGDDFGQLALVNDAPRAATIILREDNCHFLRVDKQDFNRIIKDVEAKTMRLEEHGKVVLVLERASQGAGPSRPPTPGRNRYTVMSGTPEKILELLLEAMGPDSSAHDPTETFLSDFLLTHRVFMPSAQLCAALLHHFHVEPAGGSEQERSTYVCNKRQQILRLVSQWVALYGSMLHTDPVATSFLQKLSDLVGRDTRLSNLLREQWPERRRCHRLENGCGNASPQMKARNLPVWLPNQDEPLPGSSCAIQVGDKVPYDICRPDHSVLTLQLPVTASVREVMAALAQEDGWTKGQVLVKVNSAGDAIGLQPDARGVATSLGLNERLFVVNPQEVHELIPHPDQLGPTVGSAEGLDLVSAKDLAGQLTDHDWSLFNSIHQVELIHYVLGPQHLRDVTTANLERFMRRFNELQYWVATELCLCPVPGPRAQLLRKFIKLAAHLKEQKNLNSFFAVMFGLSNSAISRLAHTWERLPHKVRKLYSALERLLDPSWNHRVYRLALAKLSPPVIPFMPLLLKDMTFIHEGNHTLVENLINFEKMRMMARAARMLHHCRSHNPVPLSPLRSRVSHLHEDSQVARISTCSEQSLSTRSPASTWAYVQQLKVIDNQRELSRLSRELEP
Briefly, three uL of reagents (100 nM EPAC1, 250 nM RAP1B-BODIPY-GDP, 50 uM GDP) were dispensed into a 1536-well Greiner black solid-bottom medium binding assay plate. Controls and test compounds (23 nL) were transferred to the plate via a Kalypsys pin tool equipped with a 1536-pin array. The plates were centrifuged at 1,000 rpm for 15 seconds followed by 5 minute incubation at room temperature. The assay plates were read at 5 minute intervals for 30 minutes in the ViewLux plate reader using 480nm excitation and 540nm emission filters. The results were normalized to the […] positive control ATA and DMSO.
In general terms: Quantitative high-throughput screening tests each substance at several concentrations.
`Nc1nc2ncccn2c1-c1ccccc1`: the “activity change, negative = inhibition” value is -20.8%.

On to `CCOC(=O)[C@]12CCCC=C1N(Cc1ccc3c(c1)OCO3)C(=O)[C@H](CC(=O)NCc1cccs1)C2`, for which the “activity change, negative = inhibition” value is -8.51%.

As for `CCCCCCN1CCN(C2CN(Cc3cn(Cc4ccc(F)cc4)nn3)S(=O)(=O)C2)CC1` (centres undefined), the “activity change, negative = inhibition” value was -0.786%.

On to `Cc1c(C(=O)OCC(=O)N2CCCC2=O)oc2ccccc12`, for which the Potency is 79.4 µM (active).

With `COC(=O)[C@@]12C[C@@H](CC(=O)N3CCCCC3)C(=O)N(Cc3ccc4c(c3)OCO4)C1=CCC(C)(C)C2`, the “activity change, negative = inhibition” value is 5.33%.

For the molecule `CCCCc1c(-c2ccc(Br)cc2)ncn1CCc1ccccc1OC`, the “activity change, negative = inhibition” value was -8.85%.

On to `Cc1ccc(-c2nc3c(C)cc(Br)cn3c2Cc2ccccc2)cc1`, for which the “activity change, negative = inhibition” value was -12.7%.

As for `CC(C)OC(=O)CC(=O)CC(O)c1cccc([N+](=O)[O-])c1` (centres undefined), the “activity change, negative = inhibition” value was 10.8%.

Regarding `NC1=CC(=O)C(=O)c2cccnc21`, the Potency was 56.2 µM (active).

Consider `CC(C)C[C@H]1CNC(=O)C(=O)N1C[C@@H]1CCCN1C[C@H](Cc1ccccc1)N1C[C@H](CC(C)C)N(CC2CCCCCC2)C(=O)C1=O`, for which the “activity change, negative = inhibition” value was 18.3%.

As for `Cc1ccc2nc(-c3ccco3)c(Cc3cccc(Cl)c3)n2c1`, the “activity change, negative = inhibition” value was -18.2%.

Turning to `CC(C)c1ccc2c(c1)c(SC(C)(C)C)c(CC(C)(C)C(=O)O)n2Cc1ccc(Cl)cc1`, the Potency was 25.1 µM (active).

As for `Cc1ccc(S(=O)(=O)N[C@H]2CCC[C@@H]2O)cc1`, the “activity change, negative = inhibition” value was -24.4%.

On to `COC(=O)[C@]12CCCCC=C1N(Cc1ccc3c(c1)OCO3)C(=O)[C@H](CC(=O)NCc1cccs1)C2`, for which the “activity change, negative = inhibition” value was 8.77%.

As to `CCc1nnc(NS(=O)(=O)c2ccc(NC(=O)c3cccc(OC(F)(F)C(F)F)c3)cc2)s1`, the “activity change, negative = inhibition” value was 6.32%.

In the case of `CC(C)(C)C1CCC(=O)N2CCC[C@]2(c2ccccc2)C1` (some centres undefined), the “activity change, negative = inhibition” value was -18.9%.

As for `Cc1ccc(-c2c(N)nc3ncccn23)cc1`, the “activity change, negative = inhibition” value is -8.75%.

As to `Cc1cccc(C)c1-n1nnnc1C1(C)CCC(=O)N1CCOc1ccccc1` (centres undefined), the “activity change, negative = inhibition” value was 14.7%.

With `C=C1C(=O)[C@]23C[C@H]1CCC2[C@@]1(C)C(C[C@@H]3O)[C@](C)(C(=O)O)CC[C@@H]1O` (some centres undefined), the “activity change, negative = inhibition” value is -21.7%.

As to `CC(C)C1C(=O)N(Cc2cn(CCC3OCCO3)nn2)CCS(=O)(=O)N1Cc1ccc(-c2ccccc2C(F)(F)F)cc1` (centres undefined), the “activity change, negative = inhibition” value was -16.9%.

Regarding `O=S1(=O)CC(N2CCN(CCO)CC2)CN1Cc1cn(Cc2ccc(Cl)cc2)nn1` (centres undefined), the “activity change, negative = inhibition” value is -10.3%.

For `COc1cc(OC)cc(C2=Cc3ccccc3C(CC(=O)c3ccco3)N2c2ccc(-c3cnc(OC)nc3)cc2)c1` (centres undefined), the “activity change, negative = inhibition” value was -2.98%.

Regarding `COC(=O)C[C@@H]1C=C[C@@H](NC(=O)c2cccnc2)[C@@H](CO)O1`, the “activity change, negative = inhibition” value is -6.55%.

With `COC(=O)C[C@H]1C=C[C@H](NC(=O)c2ccc(F)cc2)[C@@H](CO)O1`, the “activity change, negative = inhibition” value is -26.1%.

Consider `Cc1ccc(S(=O)(=O)N2CC3C(=O)C[C@@H](c4ccccc4Cl)N(S(=O)(=O)c4ccc(C)cc4)C3CC2c2ccccc2)cc1` (some centres undefined), for which the “activity change, negative = inhibition” value was 0.258%.

Consider `COC(=O)C[C@H]1C=C[C@@H](NS(=O)(=O)c2ccc(C)cc2)[C@@H](CO)O1`, for which the “activity change, negative = inhibition” value was 14%.

In the case of `COC(=O)[C@@]12C[C@@H](CC(=O)NCCCCc3ccccc3)C(=O)N(CCc3ccc(OC)c(OC)c3)C1=CCC(C)(C)C2`, the “activity change, negative = inhibition” value is -23.2%.

Turning to `CC(C)NC(=O)N1Cc2cc(C(=O)NCC(F)(F)F)nc(-c3cccc(-c4cc5ccccc5o4)c3)c2[C@@H]1CCO`, the “activity change, negative = inhibition” value is 7.65%.

In the case of `CCCCC[C@H](C)N1C[C@@H](COCc2ccccc2)Oc2cc(N3CC[C@@H](N(C)C)C3)ccc2S1(=O)=O`, the “activity change, negative = inhibition” value was -13.4%.

`COC(=O)C1=CN(c2c(C)cc(C)cc2C)C(N)=C(C#N)C1c1cccc(F)c1` (centres undefined): the “activity change, negative = inhibition” value is 7.23%.

Take `CC(=O)N1Cc2cc(C(=O)NCc3cccc(F)c3)nc(-c3cccc(C4=CCCC4)c3)c2[C@H]1CCO`: the “activity change, negative = inhibition” value is -4.59%.

As for `CCCCCNC(=O)C1C(=O)Nc2ccccc2C(=O)N1C(C)(C)C` (centres undefined), the “activity change, negative = inhibition” value is 1.6%.

Take `COc1ccc(C(c2nnnn2C2CCCC2)N2CCN(C/C=C/c3ccccc3)CC2)cc1` (centres undefined): the “activity change, negative = inhibition” value was -1.03%.

In the case of `COc1ccc(C(C#N)=C2C=CC(=NO)c3ccccc32)cc1`, the “activity change, negative = inhibition” value was -2.56%.
